Inconclusive results are not listed. Unmarked numbers belong to inactive results. Active and inactive are the calls of the source. Calls come from the whole dose curve; as a rule, active = well fitted inhibition curve with a large enough effect; inconclusive = small, poorly fitted or top-dose-only effect; inactive = no such curve, though single readings can be large or run the other way.
The compounds below were run against Rap guanine nucleotide exchange factor 4 (Homo sapiens) (UniProt Q8WZA2) (assay: Confirmatory qHTS for antagonist of cAMP-regulated guanine nucleotide exchange factor 4 (EPAC2) (AID 1645885; note: nearly all actives have a fitted effect of over 25% in size; note: potency is the fitted concentration of half-maximal effect; for activity change, negative = inhibition: % is set by controls: 0 for no effect and ±100 for the full control effect)). Details: EPAC2 Rap1B-BODIPY-GDP exchange fluorescence, biochemical; series mostly up to 12.7 µM; activity change, negative = inhibition: at the top concentration.
Chain of Rap guanine nucleotide exchange factor 4 (Homo sapiens) (Q8WZA2 whole entry, looked up): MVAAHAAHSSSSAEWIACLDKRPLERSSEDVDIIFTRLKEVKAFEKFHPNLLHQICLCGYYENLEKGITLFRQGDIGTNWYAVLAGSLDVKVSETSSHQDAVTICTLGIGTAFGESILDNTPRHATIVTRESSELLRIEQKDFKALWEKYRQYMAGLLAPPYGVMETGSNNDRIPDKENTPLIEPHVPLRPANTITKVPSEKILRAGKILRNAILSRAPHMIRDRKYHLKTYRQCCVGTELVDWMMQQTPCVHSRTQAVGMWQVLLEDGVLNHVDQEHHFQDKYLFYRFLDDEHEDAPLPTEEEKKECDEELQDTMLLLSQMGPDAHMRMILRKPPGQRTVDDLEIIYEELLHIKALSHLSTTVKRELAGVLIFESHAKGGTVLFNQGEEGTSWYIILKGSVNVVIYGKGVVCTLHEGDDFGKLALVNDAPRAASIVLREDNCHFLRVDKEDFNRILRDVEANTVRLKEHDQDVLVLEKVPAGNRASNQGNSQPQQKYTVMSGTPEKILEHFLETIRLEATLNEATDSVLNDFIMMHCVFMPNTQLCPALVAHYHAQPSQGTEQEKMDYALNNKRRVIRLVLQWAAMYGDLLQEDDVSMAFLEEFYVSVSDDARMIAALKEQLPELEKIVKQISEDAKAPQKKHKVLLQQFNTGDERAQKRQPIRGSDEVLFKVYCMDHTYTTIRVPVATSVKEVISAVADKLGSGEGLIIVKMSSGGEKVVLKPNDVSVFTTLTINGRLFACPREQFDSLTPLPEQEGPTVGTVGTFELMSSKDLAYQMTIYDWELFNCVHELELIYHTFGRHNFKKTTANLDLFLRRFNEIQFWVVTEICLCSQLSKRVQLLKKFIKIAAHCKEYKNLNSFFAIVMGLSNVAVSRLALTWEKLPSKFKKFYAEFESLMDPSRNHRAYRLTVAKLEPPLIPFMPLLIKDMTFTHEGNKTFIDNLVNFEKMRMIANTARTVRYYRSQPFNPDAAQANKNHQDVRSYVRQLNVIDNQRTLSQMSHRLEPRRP

Row | SMILES | activity change, negative = inhibition | outcome | Potency
1 | Cc1ccccc1C(=O)Nc1sc2c(c1C(=O)N1CCCCC1)CCC(C)C2 (stereo not given) | -0.354% | – | –
2 | CCSc1nc2c([nH]c3ccccc32)c(=O)n1-c1cccc(OC)c1 | 6.52% | – | –
3 | CN(C)C(=O)c1cccc(-c2cnc3c(NC=O)cc(-c4ccccc4Cl)cn23)c1 | -3.18% [at 114 µM] | – | –
4 | CCCN(CC(=O)Nc1ccccc1OC)C(=O)c1cccc(S(=O)(=O)Nc2ccc(OC)cc2)c1 | -31.6% [at 114 µM] | – | –
5 | CCCCn1c(COc2cccc(OC)c2)nc2ccccc21 | – | inactive [at 12.7 µM] | –
6 | Cc1ccc(OCC(=O)Nc2ccc(Cl)c(-c3nc4ccccc4[nH]3)c2)cc1C | – | inactive [at 12.7 µM] | –
7 | COc1cccc(C(=O)Nc2ccc(NC(=O)c3ccco3)c(Cl)c2)c1 | -6.94% | – | –
8 | CC(=O)c1ccc(OCc2nnn(CC(=O)NS(=O)(=O)c3ccc(C)cc3)c2-c2ccccc2)cc1 | -24.3% | – | –
9 | Cc1ccc(C(=O)N2CCc3cc(CNC(=O)CSc4ccccc4)ccc32)cc1 | 2.84% | – | –
10 | CC(C)(C)Cc1c(-c2ccccc2)nc2ccc(Cl)cn12 | -17.2% | – | –
11 | O=C(/C=C/c1ccc(-c2ccccc2[N+](=O)[O-])o1)c1ccco1 | 3.06% | – | –
12 | COc1cc(OC)c(NC(=O)CN(C)S(=O)(=O)c2ccc(-c3ccc(=O)[nH]n3)s2)cc1Cl | 58.6% [at 114 µM] | – | –
13 | CCC(CO)n1c(SCc2cc([N+](=O)[O-])cc3c2OCOC3)nc2ccccc2c1=O (stereo not given) | -12.9% | – | –
14 | O=C1CS(=O)(=O)N(Cc2cccc(F)c2)c2ccc(Br)cc21 | – | inactive | –
15 | Cc1cc(/C=C2\SC(=S)NC2=O)c(C)n1-c1cccc(O)c1 | -22.4% [at 114 µM] | – | –
16 | Oc1ccc(NCc2cccc(OCc3ccccc3)c2)cc1 | -24.2% [at 114 µM] | – | –
17 | COc1ccc(CCNC(=O)CS(=O)(=O)Cc2nc(-c3ccc(C)cc3)oc2C)cc1OC | -16.3% | – | –
18 | COc1ccccc1[C@]1(C)ON(c2ccccc2C(F)(F)F)C1=O | -14.6% [at 114 µM] | – | –
19 | Clc1ccc(C(c2ccccc2)c2c[nH]c3ccccc23)s1 (stereo not given) | -14% | – | –
20 | Cc1cccc(N2CCN(C(=O)c3[nH]c(C(F)(F)F)nc3-c3ccccc3)CC2)c1C | – | inactive | –

Row | SMILES | activity change, negative = inhibition | outcome | Potency
21 | O=C(O)CC/C(=C/c1cccc(NC(=O)c2ccccc2Cl)c1)c1nc2ccccc2s1 | 12.3% [at 114 µM] | – | –
22 | COc1cc(NC(=O)c2cc3nc(-c4ccccc4)cc(-c4ccccc4)n3n2)cc(OC)c1OC | 39.5% [at 114 µM] | – | –
23 | Cc1ccc(N=Cc2c(O)c3ccccc3n(C)c2=O)cc1 | 55.4% [at 114 µM] | – | –
24 | O=C(O)c1ccn2c(C(=O)c3ccc(Cl)cc3)c(-c3ccccc3)cc2c1 | – | inactive | –
25 | Cn1c(=O)c2c(-c3ccccc3Br)n(Cc3ccccc3)cc2n(C)c1=O | 46.2% | – | –
26 | COc1ccc(NC(=O)Cn2ncc(Cl)c(Cl)c2=O)cc1S(=O)(=O)N1CCOCC1 | -1.55% | – | –
27 | O=C(CSc1ccc(-c2ccco2)nn1)c1cccc([N+](=O)[O-])c1 | -2.5% [at 114 µM] | – | –
28 | COc1ccc(Nc2cc(C(=O)NCCCN3CCN(c4ccccc4F)CC3)c3ccccc3n2)c(OC)c1 | -0.453% | – | –
29 | Brc1cc2c(cc1CSc1ncccn1)OCO2 | -32% | – | –
30 | CC(NS(=O)(=O)OCC(Cl)(Cl)Cl)c1ccc(Br)cc1 (stereo not given) | 147% [at 114 µM] | – | –
31 | C=C(C)COc1ccc(-c2[nH]ncc2-c2ccccc2OC)c(O)c1 | -14.2% | – | –
32 | COc1cc2c(cc1OC)C(c1ccc(Cl)cc1)N(c1ccc(C)c(F)c1)C(=O)C2 (stereo not given) | – | inactive [at 12.7 µM] | –
33 | CC1=NN(c2cccc(C(=O)O)c2)C(=O)/C1=C\C=C/c1ccccc1 | 31.9% [at 114 µM] | – | –
34 | O=c1nc(/C=C/c2cccn2-c2ccc([N+](=O)[O-])cc2)cc(C(F)(F)F)[nH]1 | -1.76% [at 114 µM] | – | –
35 | COC(=O)[C@]12CCCCC=C1N(CCC1=CCCCC1)C(=O)[C@H](CC(=O)NCc1cccc(C(F)(F)F)c1)C2 | -15.3% | – | –
36 | CS(=O)(=O)c1ccc(C(=O)NCCN2C(=O)S/C(=C\c3cccnc3)C2=O)cc1[N+](=O)[O-] | 4.44% | – | –
37 | O=S(=O)(Nc1cc(Sc2ncn[nH]2)c(O)c2ccccc12)c1ccccc1 | -4.4% | – | –
38 | O=C(O)c1ccc(N/N=C/c2ccc(-c3ccccc3Cl)o2)cc1 | -11.8% | – | –
39 | Oc1c(Br)cc(Br)cc1CNc1cccc2cccnc12 | – | – | 26.9 µM (active)
40 | CCC1=NN2C(=N)/C(=C/c3ccc(OS(=O)(=O)c4ccccc4)cc3)C(=O)N=C2S1 | -6.12% [at 114 µM] | – | –

What follows are compounds tested against Rap guanine nucleotide exchange factor 3 (Homo sapiens) (UniProt O95398) (assay: Counterscreen qHTS for antagonist of cAMP-regulated guanine nucleotide exchange factor 3 (EPAC1) (AID 1645888;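 note: fluorescence loss as bound BODIPY-GDP is released from Rap1B; % of control where 0% means no effect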)). Details: Rap1B-BODIPY-GDP nucleotide exchange, fluorescence; series mostly up to 154 µM; activity change, negative = inhibition: at the top concentration.
Chain of Rap guanine nucleotide exchange factor 3 (Homo sapiens) (O95398 whole entry, looked up): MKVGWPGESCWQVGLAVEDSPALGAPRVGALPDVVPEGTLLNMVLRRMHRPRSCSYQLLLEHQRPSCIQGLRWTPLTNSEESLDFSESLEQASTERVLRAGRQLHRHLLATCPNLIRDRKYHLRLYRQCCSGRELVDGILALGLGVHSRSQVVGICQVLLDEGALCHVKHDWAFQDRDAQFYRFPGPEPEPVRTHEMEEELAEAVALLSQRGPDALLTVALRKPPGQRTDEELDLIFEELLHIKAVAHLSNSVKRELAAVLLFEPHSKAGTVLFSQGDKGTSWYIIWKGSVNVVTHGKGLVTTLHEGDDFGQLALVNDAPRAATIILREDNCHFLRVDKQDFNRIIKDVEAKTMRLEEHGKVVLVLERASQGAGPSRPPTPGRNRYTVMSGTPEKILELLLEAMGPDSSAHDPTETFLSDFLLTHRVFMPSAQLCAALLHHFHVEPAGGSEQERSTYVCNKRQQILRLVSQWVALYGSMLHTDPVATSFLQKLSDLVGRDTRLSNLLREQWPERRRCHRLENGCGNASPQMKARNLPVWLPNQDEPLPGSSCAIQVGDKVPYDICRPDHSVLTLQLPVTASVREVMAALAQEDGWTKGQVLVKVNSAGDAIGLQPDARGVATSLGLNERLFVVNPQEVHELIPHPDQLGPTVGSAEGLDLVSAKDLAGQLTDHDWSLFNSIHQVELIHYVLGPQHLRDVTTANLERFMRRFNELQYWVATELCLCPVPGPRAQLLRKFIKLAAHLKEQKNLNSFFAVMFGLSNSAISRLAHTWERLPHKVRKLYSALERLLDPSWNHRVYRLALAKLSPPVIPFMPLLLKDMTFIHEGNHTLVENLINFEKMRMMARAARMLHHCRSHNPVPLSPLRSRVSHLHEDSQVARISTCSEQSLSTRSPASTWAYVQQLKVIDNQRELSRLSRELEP
Outline: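 Measured: fluorescence of BODIPY-GDP bound to Rap1B, which falls as exchange proceeds. Conditions include 50 uM competing GDP, 5 and 30 min reads, and a later cAMP challenge for antagonist detection.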

Row | SMILES | activity change, negative = inhibition
41 | Cc1ccccc1C(=O)Nc1sc2c(c1C(=O)N1CCCCC1)CCC(C)C2 (stereo not given) | 13.2%
42 | CCSc1nc2c([nH]c3ccccc32)c(=O)n1-c1cccc(OC)c1 | 17.5%
43 | CN(C)C(=O)c1cccc(-c2cnc3c(NC=O)cc(-c4ccccc4Cl)cn23)c1 | -0.236%
44 | CCCN(CC(=O)Nc1ccccc1OC)C(=O)c1cccc(S(=O)(=O)Nc2ccc(OC)cc2)c1 | -0.686%
45 | CCCCn1c(COc2cccc(OC)c2)nc2ccccc21 | 0.194%
46 | Cc1ccc(OCC(=O)Nc2ccc(Cl)c(-c3nc4ccccc4[nH]3)c2)cc1C | -1.44%
47 | COc1cccc(C(=O)Nc2ccc(NC(=O)c3ccco3)c(Cl)c2)c1 | -46.5% [at 30.8 µM]
48 | CC(=O)c1ccc(OCc2nnn(CC(=O)NS(=O)(=O)c3ccc(C)cc3)c2-c2ccccc2)cc1 | -5.72% [at 30.8 µM]
49 | Cc1ccc(C(=O)N2CCc3cc(CNC(=O)CSc4ccccc4)ccc32)cc1 | 19%
50 | CC(C)(C)Cc1c(-c2ccccc2)nc2ccc(Cl)cn12 | -2.23% [at 30.8 µM]
51 | O=C(/C=C/c1ccc(-c2ccccc2[N+](=O)[O-])o1)c1ccco1 | 9.73% [at 30.8 µM]
52 | COc1cc(OC)c(NC(=O)CN(C)S(=O)(=O)c2ccc(-c3ccc(=O)[nH]n3)s2)cc1Cl | 48.9%
53 | CCC(CO)n1c(SCc2cc([N+](=O)[O-])cc3c2OCOC3)nc2ccccc2c1=O (stereo not given) | 19.8% [at 30.8 µM]
54 | O=C1CS(=O)(=O)N(Cc2cccc(F)c2)c2ccc(Br)cc21 | 15.3%
55 | Cc1cc(/C=C2\SC(=S)NC2=O)c(C)n1-c1cccc(O)c1 | 17.5%
56 | Oc1ccc(NCc2cccc(OCc3ccccc3)c2)cc1 | 9.16%
57 | COc1ccc(CCNC(=O)CS(=O)(=O)Cc2nc(-c3ccc(C)cc3)oc2C)cc1OC | -2.91% [at 30.8 µM]
58 | COc1ccccc1[C@]1(C)ON(c2ccccc2C(F)(F)F)C1=O | 11.4%
59 | Clc1ccc(C(c2ccccc2)c2c[nH]c3ccccc23)s1 (stereo not given) | 33.7%
60 | Cc1cccc(N2CCN(C(=O)c3[nH]c(C(F)(F)F)nc3-c3ccccc3)CC2)c1C | -3.13%

Row | SMILES | activity change, negative = inhibition
61 | O=C(O)CC/C(=C/c1cccc(NC(=O)c2ccccc2Cl)c1)c1nc2ccccc2s1 | 53.2%
62 | COc1cc(NC(=O)c2cc3nc(-c4ccccc4)cc(-c4ccccc4)n3n2)cc(OC)c1OC | 19.2%
63 | Cc1ccc(N=Cc2c(O)c3ccccc3n(C)c2=O)cc1 | 18.2%
64 | O=C(O)c1ccn2c(C(=O)c3ccc(Cl)cc3)c(-c3ccccc3)cc2c1 | 0.547%
65 | Cn1c(=O)c2c(-c3ccccc3Br)n(Cc3ccccc3)cc2n(C)c1=O | 4.22%
66 | COc1ccc(NC(=O)Cn2ncc(Cl)c(Cl)c2=O)cc1S(=O)(=O)N1CCOCC1 | 1.4% [at 30.8 µM]
67 | O=C(CSc1ccc(-c2ccco2)nn1)c1cccc([N+](=O)[O-])c1 | 16.2%
68 | COc1ccc(Nc2cc(C(=O)NCCCN3CCN(c4ccccc4F)CC3)c3ccccc3n2)c(OC)c1 | 5.9%
69 | Brc1cc2c(cc1CSc1ncccn1)OCO2 | -28.4% [at 30.8 µM]
70 | CC(NS(=O)(=O)OCC(Cl)(Cl)Cl)c1ccc(Br)cc1 (stereo not given) | 0.307%
71 | C=C(C)COc1ccc(-c2[nH]ncc2-c2ccccc2OC)c(O)c1 | 6.08% [at 30.8 µM]
72 | COc1cc2c(cc1OC)C(c1ccc(Cl)cc1)N(c1ccc(C)c(F)c1)C(=O)C2 (stereo not given) | -15.4%
73 | CC1=NN(c2cccc(C(=O)O)c2)C(=O)/C1=C\C=C/c1ccccc1 | 9.25%
74 | O=c1nc(/C=C/c2cccn2-c2ccc([N+](=O)[O-])cc2)cc(C(F)(F)F)[nH]1 | 26.3%
75 | COC(=O)[C@]12CCCCC=C1N(CCC1=CCCCC1)C(=O)[C@H](CC(=O)NCc1cccc(C(F)(F)F)c1)C2 | -9.47% [at 30.8 µM]
76 | CS(=O)(=O)c1ccc(C(=O)NCCN2C(=O)S/C(=C\c3cccnc3)C2=O)cc1[N+](=O)[O-] | -27.7% [at 30.8 µM]
77 | O=S(=O)(Nc1cc(Sc2ncn[nH]2)c(O)c2ccccc12)c1ccccc1 | 3.32% [at 30.8 µM]
78 | O=C(O)c1ccc(N/N=C/c2ccc(-c3ccccc3Cl)o2)cc1 | 1.4% [at 30.8 µM]
79 | Oc1c(Br)cc(Br)cc1CNc1cccc2cccnc12 | 14.9%
80 | CCC1=NN2C(=N)/C(=C/c3ccc(OS(=O)(=O)c4ccccc4)cc3)C(=O)N=C2S1 | 6.83%

— PubChem BioAssay (NCATS)
